# Data from publication PMC7862700, “An all-to-all approach to the identification of sequence-specific readers for epigenetic DNA modifications on cytosine”.
# How the values were obtained:
# Assay in all cases: DAPPL (digital affinity profiling via proximity ligation, sequencing); 10 mM Tris-HCl pH 7.5, 50 mM NaCl, 1 mM DTT, 4% glycerol, room temperature, 30 min; GST-TFs on glutathione beads, 16-mer random dsDNA library, 0.1% formaldehyde crosslink after washing; high values mean tight binding
# [1] = target: T1, FEV (Homo sapiens, UniProt Q99581 1-238); details: protein: recombinant; tags: N-terminal GST; dsDNA, one strand shown
# T1 sequence: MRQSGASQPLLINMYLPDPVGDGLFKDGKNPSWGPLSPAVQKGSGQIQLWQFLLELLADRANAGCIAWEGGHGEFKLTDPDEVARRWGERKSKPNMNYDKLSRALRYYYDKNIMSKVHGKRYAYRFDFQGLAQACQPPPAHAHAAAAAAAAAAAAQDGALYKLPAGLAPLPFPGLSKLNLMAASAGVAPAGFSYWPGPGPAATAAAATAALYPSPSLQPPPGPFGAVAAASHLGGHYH
# How it was run: (§1)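 Binding signal is given per hexamer as its read frequency for a factor divided by its frequency in the tag-only sample. GST-fused human transcription factors were expressed in yeast, captured on glutathione beads, barcoded with DNA and pooled with that sample, then incubated with 200 nmole of a 16-mer random double-stranded DNA library in Tris/NaCl/DTT/glycerol buffer for 30 min at room temperature. The pools were then washed, crosslinked, proximity-ligated, amplified by PCR and sequenced on an Illumina NextSeq500.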
# [2] = target: ETV5 (Homo sapiens, UniProt P41161 1-510); details: protein: recombinant; tags: N-terminal GST; dsDNA, one strand shown
# Sequence of ETV5 (P41161 whole entry): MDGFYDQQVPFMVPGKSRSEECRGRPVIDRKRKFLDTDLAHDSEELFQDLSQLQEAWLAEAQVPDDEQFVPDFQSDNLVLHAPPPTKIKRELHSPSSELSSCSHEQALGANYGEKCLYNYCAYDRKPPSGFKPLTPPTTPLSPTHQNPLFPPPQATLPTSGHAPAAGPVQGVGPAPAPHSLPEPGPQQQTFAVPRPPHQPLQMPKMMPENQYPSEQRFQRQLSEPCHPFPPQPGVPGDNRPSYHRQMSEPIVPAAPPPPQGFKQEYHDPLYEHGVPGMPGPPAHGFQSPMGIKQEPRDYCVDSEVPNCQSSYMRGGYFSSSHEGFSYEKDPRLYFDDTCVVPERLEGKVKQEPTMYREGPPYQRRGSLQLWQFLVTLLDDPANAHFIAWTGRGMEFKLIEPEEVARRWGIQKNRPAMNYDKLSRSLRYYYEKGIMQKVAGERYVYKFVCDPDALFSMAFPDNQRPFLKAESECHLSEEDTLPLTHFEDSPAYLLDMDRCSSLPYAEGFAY
# How it was run: as §1
# [3] = target: HSF1 (Homo sapiens, UniProt Q00613 1-529); details: protein: recombinant; tags: N-terminal GST; chain copies: 3; dsDNA, one strand shown
# Sequence of HSF1 (Q00613 whole entry): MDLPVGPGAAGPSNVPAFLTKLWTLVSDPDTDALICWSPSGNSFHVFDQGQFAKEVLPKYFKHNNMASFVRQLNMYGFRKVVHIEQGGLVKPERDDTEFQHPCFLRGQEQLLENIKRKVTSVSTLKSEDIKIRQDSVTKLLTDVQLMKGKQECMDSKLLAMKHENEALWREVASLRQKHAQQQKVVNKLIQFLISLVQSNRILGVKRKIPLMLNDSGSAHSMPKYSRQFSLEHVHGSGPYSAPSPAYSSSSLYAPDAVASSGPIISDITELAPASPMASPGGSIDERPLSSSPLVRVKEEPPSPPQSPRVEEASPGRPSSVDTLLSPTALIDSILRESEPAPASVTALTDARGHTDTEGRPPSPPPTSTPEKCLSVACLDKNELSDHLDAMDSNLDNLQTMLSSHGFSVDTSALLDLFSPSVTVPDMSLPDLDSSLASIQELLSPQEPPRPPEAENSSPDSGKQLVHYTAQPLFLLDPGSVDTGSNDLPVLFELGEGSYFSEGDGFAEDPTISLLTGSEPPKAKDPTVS
# How it was run: as §1
# [4] = target: T2, SPIC (Homo sapiens, UniProt Q8N5J4 1-248); details: protein: recombinant; tags: N-terminal GST; dsDNA, one strand shown
# T2 sequence: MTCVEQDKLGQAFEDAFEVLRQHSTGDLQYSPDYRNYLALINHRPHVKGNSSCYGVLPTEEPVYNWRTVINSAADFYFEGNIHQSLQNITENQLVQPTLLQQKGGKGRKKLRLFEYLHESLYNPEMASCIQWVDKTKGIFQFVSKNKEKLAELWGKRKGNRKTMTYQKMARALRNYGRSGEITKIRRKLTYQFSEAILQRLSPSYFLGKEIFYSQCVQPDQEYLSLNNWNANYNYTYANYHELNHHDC
# How it was run: as §1
# [5] = target: ELF4 (Homo sapiens, UniProt Q99607 1-663); details: protein: recombinant; tags: N-terminal GST; dsDNA, one strand shown
# Sequence of ELF4 (Q99607 whole entry): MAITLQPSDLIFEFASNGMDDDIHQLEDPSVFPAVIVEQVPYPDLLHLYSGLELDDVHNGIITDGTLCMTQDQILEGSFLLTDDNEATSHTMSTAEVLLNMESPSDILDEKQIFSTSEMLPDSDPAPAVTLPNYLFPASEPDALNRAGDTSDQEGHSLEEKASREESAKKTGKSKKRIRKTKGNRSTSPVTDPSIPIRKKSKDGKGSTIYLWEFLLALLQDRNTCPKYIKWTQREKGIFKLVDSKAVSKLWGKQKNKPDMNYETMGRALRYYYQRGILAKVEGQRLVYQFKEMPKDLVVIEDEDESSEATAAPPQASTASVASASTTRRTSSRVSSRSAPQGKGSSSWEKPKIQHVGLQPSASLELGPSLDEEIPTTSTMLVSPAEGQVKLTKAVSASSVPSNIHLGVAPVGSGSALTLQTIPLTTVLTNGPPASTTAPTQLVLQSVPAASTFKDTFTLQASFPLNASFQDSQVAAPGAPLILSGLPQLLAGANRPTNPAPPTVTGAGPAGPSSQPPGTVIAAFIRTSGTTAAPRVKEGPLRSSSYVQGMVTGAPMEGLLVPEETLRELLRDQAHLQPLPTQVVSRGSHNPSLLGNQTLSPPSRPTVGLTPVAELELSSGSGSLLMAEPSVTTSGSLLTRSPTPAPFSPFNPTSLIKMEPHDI
# How it was run: as §1
# [6] = target: T3, ELK4 (Homo sapiens, UniProt P28324-2 1-405); details: protein: recombinant; tags: N-terminal GST; dsDNA, one strand shown
# T3 sequence: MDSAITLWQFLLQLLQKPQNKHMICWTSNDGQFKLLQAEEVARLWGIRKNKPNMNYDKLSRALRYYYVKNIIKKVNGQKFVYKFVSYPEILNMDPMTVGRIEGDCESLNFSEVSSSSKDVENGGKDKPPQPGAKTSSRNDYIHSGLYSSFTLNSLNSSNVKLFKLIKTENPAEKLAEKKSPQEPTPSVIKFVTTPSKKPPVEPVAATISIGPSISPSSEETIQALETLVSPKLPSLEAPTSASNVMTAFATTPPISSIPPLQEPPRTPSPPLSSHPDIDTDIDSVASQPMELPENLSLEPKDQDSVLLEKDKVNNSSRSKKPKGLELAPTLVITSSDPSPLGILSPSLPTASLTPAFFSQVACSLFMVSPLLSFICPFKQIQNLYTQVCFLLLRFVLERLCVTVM
# How it was run: as §1
# [7] = target: T4, ETV2 (Homo sapiens, UniProt O00321 1-342); details: protein: recombinant; tags: N-terminal GST; dsDNA, one strand shown
# T4 sequence: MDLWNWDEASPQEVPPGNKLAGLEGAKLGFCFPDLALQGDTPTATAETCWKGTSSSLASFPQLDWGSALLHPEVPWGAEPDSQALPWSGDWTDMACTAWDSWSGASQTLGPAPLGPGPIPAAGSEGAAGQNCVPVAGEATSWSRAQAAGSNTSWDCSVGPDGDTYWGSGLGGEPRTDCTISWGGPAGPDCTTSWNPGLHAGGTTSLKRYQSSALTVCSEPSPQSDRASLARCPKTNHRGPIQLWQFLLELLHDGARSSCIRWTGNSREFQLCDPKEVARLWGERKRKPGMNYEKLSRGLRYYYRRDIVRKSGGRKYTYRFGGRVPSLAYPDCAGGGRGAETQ
# How it was run: as §1
# [8] = target: T5, ELF3 (Homo sapiens, UniProt P78545 1-371); details: protein: recombinant; tags: N-terminal GST; dsDNA, one strand shown
# T5 sequence: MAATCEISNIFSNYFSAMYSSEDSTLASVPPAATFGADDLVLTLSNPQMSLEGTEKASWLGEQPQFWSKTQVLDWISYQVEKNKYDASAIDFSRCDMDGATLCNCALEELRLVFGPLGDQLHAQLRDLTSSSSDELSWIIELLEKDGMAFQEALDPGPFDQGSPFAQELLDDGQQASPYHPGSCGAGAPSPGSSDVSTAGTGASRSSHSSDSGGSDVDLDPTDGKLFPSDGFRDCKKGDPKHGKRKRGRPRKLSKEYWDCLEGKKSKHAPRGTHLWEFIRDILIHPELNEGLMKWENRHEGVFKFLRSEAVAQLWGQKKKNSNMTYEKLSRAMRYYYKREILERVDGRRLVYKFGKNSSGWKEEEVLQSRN
# How it was run: as §1
# [9] = target: CRX (Homo sapiens, UniProt O43186 1-299); details: protein: recombinant; tags: N-terminal GST; dsDNA, one strand shown
# Sequence of CRX (O43186 whole entry): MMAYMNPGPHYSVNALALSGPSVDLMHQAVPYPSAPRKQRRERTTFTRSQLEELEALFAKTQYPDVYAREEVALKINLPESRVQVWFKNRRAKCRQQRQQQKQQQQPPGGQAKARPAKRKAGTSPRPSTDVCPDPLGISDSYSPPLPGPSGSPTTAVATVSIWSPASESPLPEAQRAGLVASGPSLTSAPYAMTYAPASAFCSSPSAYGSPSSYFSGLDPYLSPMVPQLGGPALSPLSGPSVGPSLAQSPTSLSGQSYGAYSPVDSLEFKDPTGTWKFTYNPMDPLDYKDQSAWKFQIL
# How it was run: as §1
# [10] = target: ETV1 (Homo sapiens, UniProt P50549 1-477); details: protein: recombinant; tags: N-terminal GST; dsDNA, one strand shown
# Sequence of ETV1 (P50549 whole entry): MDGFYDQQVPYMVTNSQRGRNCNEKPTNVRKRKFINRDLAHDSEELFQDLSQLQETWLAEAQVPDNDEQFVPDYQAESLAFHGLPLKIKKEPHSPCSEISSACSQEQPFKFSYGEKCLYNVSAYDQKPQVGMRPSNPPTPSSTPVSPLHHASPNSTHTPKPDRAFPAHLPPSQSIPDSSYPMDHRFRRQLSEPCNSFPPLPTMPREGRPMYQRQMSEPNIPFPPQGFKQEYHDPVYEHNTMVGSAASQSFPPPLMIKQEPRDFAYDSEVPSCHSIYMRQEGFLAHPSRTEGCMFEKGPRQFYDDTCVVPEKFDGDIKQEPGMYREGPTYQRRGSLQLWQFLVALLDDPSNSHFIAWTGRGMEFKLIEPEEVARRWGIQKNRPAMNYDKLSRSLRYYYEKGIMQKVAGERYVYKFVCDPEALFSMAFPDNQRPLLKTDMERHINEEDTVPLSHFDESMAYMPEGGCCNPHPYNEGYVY
# How it was run: as §1
# [11] = target: T6, ERF (Homo sapiens, UniProt P50548 1-548); details: protein: recombinant; tags: N-terminal GST; dsDNA, one strand shown
# T6 sequence: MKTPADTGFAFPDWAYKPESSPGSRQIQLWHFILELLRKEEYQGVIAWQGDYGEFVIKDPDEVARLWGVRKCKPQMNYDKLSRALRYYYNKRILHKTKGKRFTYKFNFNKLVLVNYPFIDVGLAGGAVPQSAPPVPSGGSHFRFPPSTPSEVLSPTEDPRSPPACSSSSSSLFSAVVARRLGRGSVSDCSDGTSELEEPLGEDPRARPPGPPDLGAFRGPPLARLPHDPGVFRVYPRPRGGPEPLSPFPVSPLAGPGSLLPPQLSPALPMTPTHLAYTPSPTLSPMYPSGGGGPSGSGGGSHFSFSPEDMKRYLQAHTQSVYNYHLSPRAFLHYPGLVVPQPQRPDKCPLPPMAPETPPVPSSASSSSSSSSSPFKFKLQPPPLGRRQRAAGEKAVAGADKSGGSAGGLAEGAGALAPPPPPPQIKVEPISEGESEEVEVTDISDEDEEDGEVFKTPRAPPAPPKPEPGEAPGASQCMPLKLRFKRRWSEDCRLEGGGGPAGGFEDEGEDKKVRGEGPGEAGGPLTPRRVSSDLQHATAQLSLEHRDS
# How it was run: as §1
# [12] = target: T7, ETV3L (Homo sapiens, UniProt Q6ZN32 1-361); details: protein: recombinant; tags: N-terminal GST; dsDNA, one strand shown
# T7 sequence: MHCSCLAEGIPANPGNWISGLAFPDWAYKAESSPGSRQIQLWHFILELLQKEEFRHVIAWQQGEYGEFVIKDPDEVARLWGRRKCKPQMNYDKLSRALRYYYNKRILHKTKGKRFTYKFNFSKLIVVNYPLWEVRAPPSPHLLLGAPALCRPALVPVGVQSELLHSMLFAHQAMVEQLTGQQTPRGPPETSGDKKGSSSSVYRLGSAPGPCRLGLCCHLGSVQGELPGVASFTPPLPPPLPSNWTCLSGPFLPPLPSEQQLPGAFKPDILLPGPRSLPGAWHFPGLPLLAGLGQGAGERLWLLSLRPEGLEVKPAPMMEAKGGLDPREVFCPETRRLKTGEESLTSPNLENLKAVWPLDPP
# How it was run: as §1
# [13] = target: T8, ETS2 (Homo sapiens, UniProt P15036 1-469); details: protein: recombinant; tags: N-terminal GST; dsDNA, one strand shown
# T8 sequence: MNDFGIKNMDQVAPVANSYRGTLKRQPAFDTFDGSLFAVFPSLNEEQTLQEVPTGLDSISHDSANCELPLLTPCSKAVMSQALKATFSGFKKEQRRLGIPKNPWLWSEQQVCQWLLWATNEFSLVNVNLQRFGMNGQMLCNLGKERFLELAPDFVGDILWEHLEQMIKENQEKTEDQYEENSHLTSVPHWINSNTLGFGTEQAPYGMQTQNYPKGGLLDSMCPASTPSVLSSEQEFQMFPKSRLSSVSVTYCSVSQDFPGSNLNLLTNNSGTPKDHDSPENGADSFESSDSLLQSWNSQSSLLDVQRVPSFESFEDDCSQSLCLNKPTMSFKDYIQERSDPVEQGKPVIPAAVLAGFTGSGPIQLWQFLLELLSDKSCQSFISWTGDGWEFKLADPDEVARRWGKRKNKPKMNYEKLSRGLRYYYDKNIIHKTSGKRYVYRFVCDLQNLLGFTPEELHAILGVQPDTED
# How it was run: as §1
# [14] = target: T9, SPDEF (Homo sapiens, UniProt O95238 1-335); details: protein: recombinant; tags: N-terminal GST; dsDNA, one strand shown
# T9 sequence: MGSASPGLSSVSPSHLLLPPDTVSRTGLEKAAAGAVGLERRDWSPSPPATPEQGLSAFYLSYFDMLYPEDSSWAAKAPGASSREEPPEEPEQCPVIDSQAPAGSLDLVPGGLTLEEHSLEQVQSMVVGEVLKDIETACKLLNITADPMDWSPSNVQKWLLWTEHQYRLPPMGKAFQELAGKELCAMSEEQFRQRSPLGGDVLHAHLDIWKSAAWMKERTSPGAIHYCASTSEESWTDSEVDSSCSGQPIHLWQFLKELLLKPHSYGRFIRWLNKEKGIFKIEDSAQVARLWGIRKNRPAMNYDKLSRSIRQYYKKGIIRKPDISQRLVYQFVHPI
# How it was run: as §1
# [15] = target: T10, ETV7 (Homo sapiens, UniProt Q9Y603 1-341); details: protein: recombinant; tags: N-terminal GST; dsDNA, one strand shown
# T10 sequence: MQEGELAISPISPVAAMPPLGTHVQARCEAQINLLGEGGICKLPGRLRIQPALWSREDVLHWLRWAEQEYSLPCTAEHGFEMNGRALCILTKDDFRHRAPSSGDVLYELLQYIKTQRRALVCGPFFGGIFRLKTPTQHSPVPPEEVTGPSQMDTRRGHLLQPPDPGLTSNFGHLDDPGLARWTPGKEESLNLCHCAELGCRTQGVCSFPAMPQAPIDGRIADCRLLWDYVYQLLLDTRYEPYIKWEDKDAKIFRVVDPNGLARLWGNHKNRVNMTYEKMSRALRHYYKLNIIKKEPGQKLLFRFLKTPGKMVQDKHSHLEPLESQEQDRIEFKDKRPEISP
# How it was run: as §1
# [16] = target: T11, ELF5 (Homo sapiens, UniProt Q9UKW6-2 1-255); details: protein: recombinant; tags: N-terminal GST; dsDNA, one strand shown
# T11 sequence: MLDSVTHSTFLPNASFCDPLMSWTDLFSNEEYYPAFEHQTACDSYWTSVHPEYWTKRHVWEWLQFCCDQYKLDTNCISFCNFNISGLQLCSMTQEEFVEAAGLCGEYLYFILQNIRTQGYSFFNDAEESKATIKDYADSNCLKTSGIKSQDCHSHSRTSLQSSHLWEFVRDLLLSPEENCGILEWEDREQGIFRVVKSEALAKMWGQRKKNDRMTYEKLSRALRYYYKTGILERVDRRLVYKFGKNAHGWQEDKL
# How it was run: as §1
# [17] = target: T12, ETV3 (Homo sapiens, UniProt P41162-2 1-143); details: protein: recombinant; tags: N-terminal GST; dsDNA, one strand shown
# T12 sequence: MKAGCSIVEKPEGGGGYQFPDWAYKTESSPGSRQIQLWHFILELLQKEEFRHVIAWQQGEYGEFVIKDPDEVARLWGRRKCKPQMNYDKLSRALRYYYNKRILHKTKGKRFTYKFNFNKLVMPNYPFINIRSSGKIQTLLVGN
# How it was run: as §1
# [18] = target: ETV6 (Homo sapiens, UniProt P41212 1-452); details: protein: recombinant; tags: N-terminal GST; dsDNA, one strand shown
# Sequence of ETV6 (P41212 whole entry): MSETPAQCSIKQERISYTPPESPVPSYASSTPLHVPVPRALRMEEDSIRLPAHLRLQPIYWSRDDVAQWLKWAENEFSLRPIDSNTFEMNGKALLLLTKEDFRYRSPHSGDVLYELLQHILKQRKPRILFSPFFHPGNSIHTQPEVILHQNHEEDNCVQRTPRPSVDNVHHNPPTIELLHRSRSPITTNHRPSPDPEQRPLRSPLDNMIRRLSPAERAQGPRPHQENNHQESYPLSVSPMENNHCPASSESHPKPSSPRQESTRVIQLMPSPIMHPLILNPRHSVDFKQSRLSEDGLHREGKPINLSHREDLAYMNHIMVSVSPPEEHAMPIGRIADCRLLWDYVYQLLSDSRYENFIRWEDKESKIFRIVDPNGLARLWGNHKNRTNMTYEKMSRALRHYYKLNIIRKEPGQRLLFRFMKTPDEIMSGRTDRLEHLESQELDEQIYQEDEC
# How it was run: as §1
sequence,measurement,setting,value
TTGAAT,binding signal,[1],"1.03 fold enrichment (6-mer frequency, TF over GST control)"
same,binding signal,[2],"1.07 fold enrichment (6-mer frequency, TF over GST control)"
same,binding signal,[3],"1.09 fold enrichment (6-mer frequency, TF over GST control)"
same,binding signal,[4],"1.16 fold enrichment (6-mer frequency, TF over GST control)"
same,binding signal,[5],"1.12 fold enrichment (6-mer frequency, TF over GST control)"
same,binding signal,[6],"1.05 fold enrichment (6-mer frequency, TF over GST control)"
same,binding signal,[7],"1.04 fold enrichment (6-mer frequency, TF over GST control)"
same,binding signal,[8],"1.1 fold enrichment (6-mer frequency, TF over GST control)"
same,binding signal,[9],"1.17 fold enrichment (6-mer frequency, TF over GST control)"
same,binding signal,[10],"1.11 fold enrichment (6-mer frequency, TF over GST control)"
same,binding signal,[11],"1.05 fold enrichment (6-mer frequency, TF over GST control)"
same,binding signal,[12],"1.01 fold enrichment (6-mer frequency, TF over GST control)"
same,binding signal,[13],"1.06 fold enrichment (6-mer frequency, TF over GST control)"
same,binding signal,[14],"1.17 fold enrichment (6-mer frequency, TF over GST control)"
same,binding signal,[15],"1.09 fold enrichment (6-mer frequency, TF over GST control)"
same,binding signal,[16],"1.09 fold enrichment (6-mer frequency, TF over GST control)"
same,binding signal,[17],"1.02 fold enrichment (6-mer frequency, TF over GST control)"
same,binding signal,[18],"1.03 fold enrichment (6-mer frequency, TF over GST control)"
